A selection: hits, their analogues and other compounds. The true share with any hit is near 4%.
Mtb bLac sens: beta-lactam sensitization of Mtb H37Rv. inhibition, % at 25 µM. M. tuberculosis H37Rv growth with meropenem, percent inhibition. 330,000 compounds, 0.27% hits; call rule not given here;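 further: growth measured after seven days incubation then overnight dye step; 0% = bacteria only wells and 100% = bacteria with antibiotic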
RecA intein inh: Mtb RecA intein splicing inhibition | cell-free RecA intein splicing, fluorescence | P9WHJ3 | 290,000 compounds, 0.75% hits | inhibition, % (concentration not given with the values); in the data active means inhibition above about 30%;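 further: 0% = vehicle wells and 100% = reference inhibitor control wells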
Rv3671c inh: inhibitors of M. tuberculosis serine protease Rv3671c; 320,000 compounds, 0.048% hits; P9WHR9; inhibition, % at 5.96 µM; AID 2606; in the data active means inhibition above about 38%;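 further: extracellular domain of Rv3671c used as enzyme; 0% = enzyme with DMSO and 100% = no enzyme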
Target sequence (P9WHR9 whole entry, looked up, the tested form may be a part): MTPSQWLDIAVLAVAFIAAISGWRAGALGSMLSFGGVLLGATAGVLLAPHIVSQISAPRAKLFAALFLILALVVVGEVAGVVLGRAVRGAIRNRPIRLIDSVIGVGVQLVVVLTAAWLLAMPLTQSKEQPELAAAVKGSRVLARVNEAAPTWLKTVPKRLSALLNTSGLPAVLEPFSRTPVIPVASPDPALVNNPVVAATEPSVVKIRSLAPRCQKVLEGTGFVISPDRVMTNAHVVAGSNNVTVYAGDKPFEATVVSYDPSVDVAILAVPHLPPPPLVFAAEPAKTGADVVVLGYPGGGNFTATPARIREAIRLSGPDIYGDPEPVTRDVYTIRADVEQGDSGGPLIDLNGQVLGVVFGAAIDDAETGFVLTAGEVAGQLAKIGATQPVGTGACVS
FBA Mtb inh: inhibits M. tuberculosis FBA enzyme; P9WQA3; purified M. tuberculosis FBA, fluorescence read-out; inhibition, % at 1 µM; 360,000 compounds, 2.3% hits; in the data active means inhibition above about 27%;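 further: 0% = vehicle and 100% = reference inhibitor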
GDH-TPI inh: counter-screen for M. tuberculosis FBA inhibitors: GDH-TPI coupled enzymes | GDH-TPI coupled enzyme counterscreen, NADH absorbance | inhibition, % at 4.8 µM | 360,000 compounds, 1.2% hits; in the data active means inhibition above about 30%;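 further: 0% = DMSO wells and 100% = wells lacking the enzyme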
UGM FP inh: blocks M. tuberculosis UGM enzyme; 320,000 compounds, 0.06% hits; inhibition, % at 10 µM; purified UGM, fluorescence polarization probe displacement; AID 504406; in the data active means inhibition above about 10%, passing the limit was not always enough
An asterisk follows results filed as active; i = inactive; . = not tested or not shown; + = active, no number.

SMILES | Mtb bLac sens | RecA intein inh | Rv3671c inh | FBA Mtb inh | GDH-TPI inh | UGM FP inh
Cc1cc(-c2nc3ccccc3[nH]2)ccc1N | 1.2 | -2.3 | 3.8 | 174.3* | 8.5 | -0.4
CCCN(CC(=O)NC(=O)NCc1ccccc1)CC(=O)Nc1ccc(F)c(F)c1F | . | . | . | -0.2 | -0.9 | .
CC(C)Cc1ccc(C(=O)NCCOc2ccccc2)o1 | 3.6 | -2.1 | 3.8 | -1.6 | 2.3 | -3.7
COc1cc2cc(C)c(SCC(=O)N3CCN(C(=O)c4ccco4)CC3)nc2cc1OC | 0.8 | -1.6 | -1.0 | 10.4 | 44.3* | 0.5
Cc1ccc(-n2c(-c3cccs3)nc3nc4ccccc4nc32)cc1 | -3.1 | -0.9 | -2.4 | . | . | -0.4
O=C1c2cccnc2-c2ncccc21 | -16.6 | -1.1 | -9.5 | 1.8 | 5.0 | 3.9
CCc1c(C)c2ccc(O)c(CN(C)C)c2oc1=O | -4.1 | -137.0 | 2.5 | + | 17.9 | 4.8
Cc1nn(-c2ccccc2)c2c1cc1c(=O)n(C)c(=O)nc-1n2-c1ccccc1F | -6.3 | -22.2 | 7.9 | 163.9* | 0.8 | -3.4
COc1cc(OC)cc(-c2c(C#Cc3ccsc3)c3cc(Br)ccc3n2C)c1 | -2.1 | . | -6.4 | 13.4 | 8.8 | 1.4
COc1ccccc1OCCN1CSC(=S)N(C)C1 | 99.6 | 17.6 | 0.4 | 0.8 | -3.6 | -0.4
COCc1cc(C)nc(N2CCCCC2)c1C#N | -3.4 | -1.3 | 2.8 | 10.6 | -2.6 | 3.9
Nc1c(C(=O)CCC(=O)O)oc2ccc(Cl)cc12 | 0.0 | -1.2 | -5.2 | 4.9 | 18.3 | 4.7
CCOc1cc(/C=C2/NC(=O)N(Cc3ccccc3F)C2=O)ccc1O | 2.0 | -5.0 | 22.2 | -1.6 | 40.4* | -0.2
COc1ccc(CN2C(=O)C(CC(=O)NCC3CCCCC3)CC(C(=O)N3CCOCC3)=C2C)cc1 (stereo not given) | . | . | . | -1.2 | 2.4 | .
Cc1nnc2n(-c3ccccc3)c(=O)c3ccccc3n12 | -4.3 | -3.5 | 2.4 | -2.1 | -6.1 | -0.3
COc1ccc2cc(C(=O)N/N=C/c3cc(OC)c(OC)c(OC)c3)[nH]c2c1 | -3.0 | -1.6 | 0.3 | 3.9 | 49.3* | 4.0
CC(=O)O[C@]1(C(C)=O)CC[C@H]2[C@@H]3C[C@H](C)C4=CC(=O)CC[C@]4(C)[C@H]3CC[C@@]21C | -3.5 | 4.1 | 1.7 | 0.0 | -1.6 | 0.2
COc1cc(/C=N/NC(=O)C(Cc2c[nH]c3ccccc23)NC(=O)OCc2ccccc2)cc([N+](=O)[O-])c1O (stereo not given) | 3.0 | 4.0 | 12.0 | -9.8 | 35.9* | 3.7
Cc1nc2ccccn2c(=O)c1NC(=O)c1cccc2ccccc12 | -20.1 | -0.1 | 16.4 | -0.2 | 30.7* | 0.3
O=C(Nc1ccc(C(=O)O)cc1)/C(=C\C=C\c1ccccc1)NC(=O)c1ccccc1Br | 8.2 | 2.1 | -9.2 | -3.4 | 51.6* | 0.8
COc1cccc(-c2ccc(NC(=O)C3CCCN(CCCn4nc(C)cc4C)C3)cc2)c1 (stereo not given) | 90.6 | 0.9 | 2.4 | 3.0 | 7.6 | -1.3
CCCc1cc(=O)oc2cc(OCC(=O)N3CC[C@@]4(O)CCCC[C@H]4C3)ccc12 | . | . | . | 24.3 | 11.8 | .
Nc1ccc(-c2nc3ccc(N)cc3o2)cc1 | -0.7 | . | 10.3 | + | 45.7* | -1.5
COC(=O)c1ccc(C(=O)OC)c(NC(=O)Oc2ccccc2)c1 | -1.2 | -90.1 | -6.3 | 154.5* | 5.2 | 3.8
CC(=O)N1CCOCC1c1cc(C(=O)Nc2ccccc2)no1 (stereo not given) | . | . | . | -3.9 | 10.6 | .
SMILES | Mtb bLac sens | RecA intein inh | Rv3671c inh | FBA Mtb inh | GDH-TPI inh | UGM FP inh
Nc1ccn(CCCNCC(c2ccccc2)c2ccccc2)c(=O)n1 | . | . | . | -3.5 | -6.2 | .
COc1ccc2c(=O)c3ccccc3oc2c1 | -2.0 | 0.4 | -1.3 | 5.6 | 11.8 | -0.4
N=c1c(S(=O)(=O)c2ccc(Br)cc2)cc2c(=O)n3ccccc3nc2n1Cc1ccco1 | 2.5 | 0.2 | -7.0 | 130.6* | 14.8 | 2.3
COc1ccc(-c2nc3c(-c4ccc(F)cc4)cnn3cc2C)cc1F | -1.4 | -3.6 | 8.2 | 4.4 | 0.6 | -1.8
CCOC(=O)C1=NN(c2ccccc2)C2C(=O)N(c3ccccc3OC)C(=O)C12 (stereo not given) | -4.7 | -28.6 | -9.2 | 2.8 | 37.9* | 1.0
Cc1nnc2c(N3CCN(C(=O)c4ccco4)CC3)nc3ccccc3n12 | -2.7 | -4.2 | 8.5 | 4.1 | 18.5 | -1.7
O=C1c2ccccc2NC(c2ccc(O)c(O)c2)N1c1ccccc1Cl (stereo not given) | 0.0 | -4.2 | -2.9 | 6.0 | 40.6* | 1.1
O=C1c2ccccc2C(=O)c2cc(S(=O)(=O)Nc3ccccc3)ccc21 | 13.8 | 32.4* | 12.6 | -2.4 | 8.7 | -1.0
CN(C)C(=O)c1cccc(-c2ccc3nncn3c2)c1 | . | . | . | -1.9 | 13.7 | .
CCOC(=O)c1cc2c(=O)n3ccccc3nc2n(C(C)C)c1=NC(=O)c1ccncc1 | 24.2 | -197.9 | 2.7 | 122.5* | 8.7 | -1.8
COc1cc2cc(C(=O)N3CCN(Cc4ccc5c(c4)OCO5)CC3)c(=O)oc2cc1OC | -4.5 | -100.9 | 2.1 | + | 16.9 | 0.4
COc1ccc(C(=O)N/N=C/c2ccc3cccc(O)c3n2)cc1 | 90.2 | -1.3 | -12.1 | -1.1 | 32.7* | 2.2
CC(=O)Nc1cccc(-c2csc(C(C)(NC(C)=O)c3ccccc3)n2)c1 (stereo not given) | . | . | . | 0.2 | 9.7 | .
COCCn1c(C)cc(/C=C(\C#N)C(=O)OCC(=O)Nc2ccc(S(N)(=O)=O)cc2)c1C | . | . | . | -3.7 | 17.6 | .
COc1c(OC(C)=O)ccc(/C=C/c2ccc3cccc(OC)c3n2)c1[N+](=O)[O-] | -4.1 | 18.5 | -9.3 | -4.3 | 26.5 | 0.3
Cc1cccc(Cn2ncc(Cl)c(Cl)c2=O)c1 | 98.5 | 55.2* | -3.5 | -2.2 | 1.4 | -1.3
Cc1c(C(=O)N/N=C/c2ccc(N3CCOCC3)cc2)nc2ccccn12 | -4.1 | . | 3.4 | 1.1 | 31.2* | -0.5
Cc1ccc(CCNC(=O)C2CCC(=O)N(Cc3ccccc3F)C2)o1 (stereo not given) | -16.1 | -1.1 | 3.6 | 2.4 | 2.1 | 3.2
COc1ccc(COc2cc(-c3cccc(OC)c3)nc3ccc(NC(=O)c4ccc(N(C)C)cc4)cc23)cc1 | -1.7 | -0.3 | -61.1 | 8.2 | 37.9* | 2.0
Cc1cccn2c(=O)c3cc(C(=O)NCc4ccco4)c(=N)n(C4CCCCC4)c3nc12 | -1.6 | -304.0 | 2.7 | 84.9* | 1.1 | -2.3
CN(C(=O)c1ccc(Br)o1)C1CCCCC1 | -3.2 | 0.2 | 3.2 | 0.4 | 1.4 | -1.3
CC1(C(=O)NS(=O)(=O)c2cccc(C#N)c2)CCN1C(=O)CCC1CCCC1 (stereo not given) | . | . | . | -0.6 | -4.5 | .
O=C1NC(=S)N/C1=C/c1cccnc1 | -8.8 | 0.0 | -2.3 | -1.0 | 45.0* | -2.5
